Experimental data: PubChem BioAssay (NCI)
About 83,000 compounds went through this panel and 20% of them were active in at least one assay; those are over-represented in the sample as a whole.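 The test compound was applied at a single concentration to cells in 96-well plates for 48 hours, and percent growth was recorded.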 A number with no mark means an inactive call. The source made the active and inactive calls. The calls were made as follows: active = growth percent below 10; inactive = the rest.

Tested on: HL-60(TB) leukemia
Assay: NCI-60 one-dose screen, 48 h (100 = growth as untreated, 0 = no growth, -100 = all killed)
Details: 10 µM unless noted

Row | Compound | growth
1 | CCCCCCCCn1cc(C2=C(c3coc4ccc(OC)cc34)C(=O)NC2=O)c2ccccc21 | 133%
2 | COC(=O)c1c2c(c(C)[n+]([O-])c1C)C(=O)C(NCc1cccc(OC)c1)=CC2=O | -52.2% (active)
3 | CC(C)n1cc2c(N)ncnc2n1 | 101%
4 | C[C@@H]1CCCCCCCCC[C@H](O)C(=O)C[C@@H](SC[C@@H](O)C(=O)O)C(=O)O1 | 86.8%
5 | O=S(=O)(Nc1cc(F)cc(F)c1)c1ccc(-c2cnc(C3CC3)o2)cc1 | 9.05% (active)
6 | CC(=O)Cc1cccnc1 | 82.4%
7 | NC(=O)OCCn1cc(-c2nc(-c3c[nH]c4ncccc34)cs2)c2ccccc21 | 6.14% (active)
8 | CN(C)CCCn1c2nc(=O)[nH]c(=O)c-2nc2cc(Cl)c(Cl)cc21 | 76%
9 | COC(=O)[C@]12CC[C@@H](C)[C@H](C)[C@@H]1C1=CC[C@@H]3[C@@]4(C)C(C=O)=C[C@@](C)(CO)[C@@H]4[C@H](O)C[C@@]3(C)[C@]1(C)CC2 | -14.4% (active)
10 | CNc1ccc2c(c1)c1ccccc1n2C | 93.7%
11 | COc1cccc(-c2nn(-c3ccccc3)cc2-c2ccnc(NCCNC(=O)c3ccccc3)c2)c1 | 25.2%
12 | C=C1C(=O)O[C@H]2[C@H]1CC/C(COC(=O)c1ccc(C(=O)O)s1)=C\CC[C@@]1(C)O[C@@H]21 | -31.4% (active)
13 | O=c1ccn(C2CC(O)C(O)C(CO)O2)c(=O)[nH]1 (stereo not given) | 90.4%
14 | Nc1cc(Cl)cc2cccnc12 | 72.3%
15 | CCCCCCCCCCCCCCCCCCOc1ccccc1CC(=O)NCC[N+]1(C)CCCCC1 | 41.8%
16 | CCOC(=O)c1c2ncccc2n2c(=O)n(-c3ccc(Cl)cc3)nnc12 | 80.5%
17 | CN1C(N2CCN(S(=O)(=O)c3ccccc3)CC2)=NS(=O)(=O)c2ccccc21 | 116%
18 | Nc1ccc(NC(=O)c2ccccc2)c2c1C(=O)c1ccccc1C2=O | 135%
19 | CC(=O)c1nn(-c2ccccc2)c(=Nc2ccccc2)cc1C | 106%
20 | Cc1cc(N/N=C/c2nc(-c3ccccc3)oc2C)c2cc(Cl)ccc2n1 | -37.4% (active)

Row | Compound | growth
21 | CN1CCN(CCCOc2ccc3nc(Nc4cc(Cl)cc(Cl)c4)ccc3c2)CC1 | -39.2% (active)
22 | CC(=O)c1c(C)[nH]c(-c2nc3ccc(N4CCN(C)CC4)cc3[nH]2)c1-c1ccccc1 | 4.85% (active)
23 | CC(C)(C)c1nn(-c2ccccc2)c2c1CC1(CN2Cc2ccc3c(c2)OCO3)C(=O)c2ccccc2C1=O | 102%
24 | CN(C)CCOC(=O)Nc1ccc(Cl)cc1 | 100%
25 | O=C(O)c1ccccc1C(=O)Nc1ccc(Cl)cc1 | 55%
26 | CC1Cc2ccccc2N1NC(=O)c1ccc(Cl)c(S(N)(=O)=O)c1 (stereo not given) | 92.3%
27 | Cc1cnc2nc(-c3ccc(N(C)C)cc3)cn2c1 | 90.7%
28 | COc1cc(OC)c(NC(=O)C(Sc2nc(C)cc(C)c2C#N)c2ccccc2)cc1Cl (stereo not given) | 94.1%
29 | COc1cc(NCc2ccccc2O)c2ncccc2c1 | 51%
30 | Cc1cccc2nc3ccccc3c(Nc3ccc(NS(C)(=O)=O)cc3)c12 | 1.14% (active)
31 | CCCCC[C@H](O)C/C=C1/C(=O)C=C[C@@H]1C/C=C\CCCC(=O)OC | 25.1%
32 | O=c1c2cc(F)ccc2sc2c(N3CCNCC3)nc3ccc(F)cc3c12 | 3.71% (active)
33 | c1c2c(cc3c1OCO3)Cc1cc3c(cc1Cc1cc4c(cc1C2)OCO4)OCO3 | 116%
34 | C=C(C)[C@@H]1CC[C@]2(C(=O)N3CCNCC3)CC[C@]3(C)[C@H](CC[C@@H]4[C@@](C)(CCC(=O)N5CCNCC5)[C@H](C(=C)C)CC[C@]43C)[C@@H]12 | 61%
35 | CC(C)(C)c1ccc(O)c(Br)c1 | 156%
36 | COc1ccc2nc(NC(=O)c3cccnc3Nc3ccc(S(N)(=O)=O)cc3)sc2c1 | 54.5%
37 | CC(C)COc1nc2c(c(=O)n(C)c(=O)n2C)n1C | 97%
38 | COc1ccc(/C=C\c2cc(OC)c(OC)c(OC)c2)cc1OCC(=O)Nc1ccc2nc(C)sc2c1 | -5.19% (active)
39 | O=C1/C(=C/c2ccc(Br)cc2)COc2ccc(O)cc21 | -15.7% (active)
40 | COc1cccc(/C=C2\Oc3cc(OCCN4CCCC4)ccc3C2=O)c1 | 99.6%
